Rce1 inhib = yeast Ras-converting enzyme inhibition | Q03530 | yeast membranes, quenched prenylated peptide cleavage fluorescence | calls only | 0.27% of 290,000 active;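 active means fall in fluorescence gain of 50% or more versus controls, with final raw signal at or below 3038400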;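 further: plate controls were neutral control wells for no effect and wells lacking membranes for full effect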
Target sequence (Q03530 whole entry, looked up): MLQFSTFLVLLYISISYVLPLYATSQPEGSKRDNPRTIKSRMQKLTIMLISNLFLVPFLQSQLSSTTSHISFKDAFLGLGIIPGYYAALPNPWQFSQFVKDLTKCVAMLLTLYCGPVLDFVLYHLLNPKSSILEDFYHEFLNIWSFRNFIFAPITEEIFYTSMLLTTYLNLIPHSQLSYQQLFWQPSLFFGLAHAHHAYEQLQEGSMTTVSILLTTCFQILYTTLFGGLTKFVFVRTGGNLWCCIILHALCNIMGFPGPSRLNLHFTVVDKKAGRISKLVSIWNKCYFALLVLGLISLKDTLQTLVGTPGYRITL
NALP3 yeast inh = NALP3 inhibition in yeast; inhibition, % at 10 µM; 0.39% of 330,000 active; AID 2825; Yeast reconstituted NLRP3/ASC/caspase-1, beta-gal luminescence, 24 h;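 active means inhibition of 50% or more; inactive means inhibition below 50%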;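 further: plate controls were induced DMSO wells for no effect and uninduced yeast grown without galactose for full effect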
NALP1 yeast inh = NALP1 inhibition. S. cerevisiae NALP1/ASC/caspase-1 growth, X-gal OD620, 72 h. inhibition, % at 10 µM. 0.61% of 280,000 active. AID 2071; in the data active means inhibition mostly above about 24%, no sharp cut-off; inactive means mostly below about 32%
V-ATPase pH = alters yeast V-ATPase proton transport | 0.37% of 350,000 active | S. cerevisiae, pHLuorin cytosolic pH fluorescence | response, % at 10 µM; in the data active means response mostly above about 7.3%, no sharp cut-off; inactive means mostly below about 5.4%; further: actives read high
PERK inhibitor = human PERK inhibition, primary cell-based screen | Q9NZJ5 | CHO PERK-DD fusion, SEAP luminescence translation reporter | inhibition, % at 5.6 µM | 0.17% of 220,000 active;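 active means inhibition above the mean inhibition of all tested compounds plus 3 SD, set separately per screening campaign, cut at about 2.9% in these data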;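 further: PERK kinase domain activated by AP20187 dimerizer at 100 nM; 0% = DMSO with dimerizer and 100% = rapamycin at 8.4 µM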
Yeast superoxide = caloric restriction mimetics inhibiting age-related superoxide in yeast; 0.18% of 330,000 active; superoxide response (% of plate mean), % at 10 µM; S. cerevisiae aged cells, superoxide DHE fluorescence; active compounds read low;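 active means superoxide response under a set limit, about three screen SD below normal, cut at about 65% in these data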;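 further: yeast aged for seven days with compound at 30 °C before DHE staining; 100% = average MFI of all compound-treated wells on the plate with controls excluded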
CR mimetic CP = confirmation of caloric restriction mimetics inhibiting yeast age-related superoxide; superoxide response (% of plate), % at 10 µM; 1% of 850 active; S. cerevisiae aging, superoxide DHE fluorescence; active compounds read low; shares compounds with Yeast superoxide; AID 434994;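 active means superoxide signal below 65% of the plate average of sample wells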;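 further: cells aged with compound for 7 days at 30 degrees C before staining; 100% equals mean DHE fluorescence of all compound wells on the plate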
DHE counter = counter-screen for compounds affecting DHE oxidation and fluorescence in yeast; shares compounds with Yeast superoxide; S. cerevisiae BY4741, flow cytometry; active compounds read low; fluorescence response, % at 10 µM; 850 tested, under 10 active;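 active means fluorescence response below 15%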;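 further: percent of the mean fluorescence averaged over all compound wells on the plate; lower means stronger quenching of DHE signal or ROS scavenging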
NALP3 yeast conf = NALP3 inhibition confirmation in yeast; yeast expressing human NALP3, luminescence; 81% of 1,300 active; shares compounds with NALP3 yeast inh; inhibition, % at 10 µM; AID 435006; in the data active means inhibition above about 48%
Casp1-ASC yeast = counter-screen for NALP3 inhibitors: yeast caspase-1-ASC; inhibition, % at 10 µM; 66% of 1,000 active; yeast expressing Caspase-1-ASC, luminescence counter screen; shares compounds with NALP3 yeast inh
NALP3 yeast rt = retest-confirmed inhibitor of NALP3 in yeast | yeast expressing human NALP3, luminescence read-out | inhibition, % at 10 µM | 53% of 1,000 active | shares compounds with NALP3 yeast inh
Numbers without * were called inactive; i = inactive; · = no result shown. A selection: hits, their analogues and other compounds. The true share with any hit is near 1.6%. Unless noted, no stated cut-off is given here; in the data, active means inhibition above about 50%; inactive means the rest.

SMILES	Rce1 inhib	NALP3 yeast inh	NALP1 yeast inh	V-ATPase pH	PERK inhibitor	Yeast superoxide	CR mimetic CP	DHE counter	NALP3 yeast conf	others
COc1ccc(CN(CCc2c[nH]c3ccccc23)Cc2ccc(OC)cc2)cc1	·	·	·	3.9	·	·	·	·	·
COC(=O)C1=C(c2ccc(OCc3ccccc3)cc2)C[C@@H]2CC[C@H]1N2C	·	·	·	0.9	·	·	·	·	·
C[C@]12CCC3C(CC[C@H]4C[C@@H](O)CC[C@]34C)C1C[C@@H](N)[C@@H]2O (stereo not given in full)	·	44.4	·	-0.7	·	92.7	102.5	98.0	·
O=C(NCC1=C(c2ccc3ccccc3c2)C[C@@H]2CC[C@H]1N2Cc1ccco1)c1nccs1	·	·	·	3.9	·	·	·	·	·
C[C@]12CCC(=O)C=C1CC[C@@H]1C2CC[C@]2(C)C(=O)CCC12 (stereo not given in full)	i	47.1	9.5	1.2	·	96.2	·	·	·
CN(C)CC#CCC(O)(c1ccccc1)C1CCCC1 (stereo not given)	i	12.3	5.5	0.0	-0.1	93.5	·	·	·
CC(=O)OC1(C)CC(C)C(=O)C(C(O)CC2CC(=O)NC(=O)C2)C1 (stereo not given)	·	·	·	0.3	·	·	·	·	·
C[C@]12CC[C@H](O)CC1C(=O)CC1C2CC[C@@]2(C)C1CC[C@@H]2O (stereo not given in full)	·	50.0	·	-2.4	·	79.3	91.7	102.3	43.5	Casp1-ASC yeast=50.3*;NALP3 yeast rt=34.1
COc1ccccc1C1CC2CCC(C1OC(C)=O)N2Cc1ccccc1 (stereo not given)	i	1.6	10.9	-2.6	·	108.0	·	·	·
Nc1cc2nc3ccccc3nc2cc1N	i	9.3	2.1	1.3	0.2	40.8*	68.2	88.9	·
CC(=O)OC1C(=O)OCC23CCC4(C)OC4C2OC2CC(OC(=O)C=CC=CC(=O)OCCC1C)C3(C)C21CO1 (stereo not given)	·	·	·	6.9	·	·	·	·	·
C[C@]12CC[C@@H](O)CC1=CCC1C2CC[C@@]2(C)C1CC[C@@H]2O (stereo not given in full)	·	·	·	1.3	·	·	·	·	·
C[C@]12CCC3[C@@H](CC[C@H]4C[C@@H](O)CC[C@]34C)C1CCC2=O (stereo not given in full)	i	59.1*	18.6	1.6	·	80.8	·	·	70.8*
CCC1C=CC=CC[C@H](C)[C@@H](O)[C@](C)(O)C(=O)[C@@H](C)[C@H](O)[C@@H](C)C(=O)[C@H](C)[C@@H](O)[C@H](C)C=CC(=O)OC2[C@@H](C)C(CC1)OC1(CC[C@@H](C)C(C[C@H](C)O)O1)[C@@H]2C (stereo not given in full)	·	81.8*	·	·	·	81.8	·	·	88.5*	Casp1-ASC yeast=56.9*;NALP3 yeast rt=72.2*
C[C@]12CC[C@@H](O)C[C@@H]1CC[C@@H]1[C@@H]2CC[C@]2(C)[C@@H](O)CC[C@@H]12	i	53.2*	32.9	8.5	2.4	79.8	·	·	66.3*	Casp1-ASC yeast=56.5*;NALP3 yeast rt=49.0
O=C(O)C(O)(c1ccc(Cl)cc1)C1(O)CCCC1 (stereo not given)	·	·	·	0.4	·	·	·	·	·
CCN(CC)c1ccc(N=Cc2c(O)n(-c3ccccc3)c(=O)[nH]c2=O)cc1	i	10.9	·	2.4	-1.7	103.0	·	·	·
COc1ccc(OC(=O)N(C)C[C@@H]2OCc3cnnn3CCCC(=O)N([C@@H](C)CO)C[C@@H]2C)cc1	·	·	·	0.9	·	·	·	·	·
C[C@]12CCC3C(CC[C@@H]4C[C@H](O)CC[C@]34C)C1CCC2=O (stereo not given in full)	·	73.2*	·	6.2	·	64.2*	81.6	91.8	72.0*	Casp1-ASC yeast=72.2*;NALP3 yeast rt=51.5*
C[C@]12C[C@@H](O)[C@H](O)CC1=CCC1C2CC[C@@]2(C)C1CC[C@@H]2O (stereo not given in full)	·	58.3*	·	1.4	·	94.9	·	·	55.0*
Cc1ncoc1C(=O)NCC1=C(c2ccc(S(C)(=O)=O)cc2)C[C@@H]2CC[C@H]1N2Cc1ccco1	·	·	·	-0.1	·	·	·	·	·
CC1(C)C(=O)CC[C@@]2(C)C1=CCC1C2CC[C@]2(C)C(=O)CCC12 (stereo not given in full)	·	58.8*	·	0.6	·	119.2	·	·	47.7*
C[C@]12CCC3C(CC[C@@H]4CC(=O)CC[C@]34C)C1CC[C@@H]2O (stereo not given in full)	·	68.0*	·	3.1	·	54.3*	83.8	91.7	57.8*
C[C@]12CCC(=O)C[C@@H]1CC[C@@H]1[C@@H]2CC[C@]2(C)[C@@H](O)CC[C@@H]12	·	50.1*	·	-0.8	·	54.3*	78.4	99.7	54.7*	Casp1-ASC yeast=59.6*;NALP3 yeast rt=42.0
C[C@]12CCC3C(CC[C@H]4C[C@@H](O)CC[C@]34C)C1C[C@@H](O)C2=O (stereo not given in full)	·	47.0	·	·	·	71.0	·	·	·
C[C@]12CCC3C(C1CCC2=O)[C@H](O)C[C@H]1C[C@@H](O)CC[C@]31C (stereo not given in full)	·	11.0	·	2.4	·	104.2	·	·	·
C[CH2][Hg][S]c1ccccc1C(=O)O	·	97.6*	·	12.3	·	103.7	·	·	99.4*	Casp1-ASC yeast=99.6*;NALP3 yeast rt=98.7*

Compound activity from PubChem BioAssay.
